TRPV1 agonist: human TRPV1 agonism. TRPV1-expressing cells, Fluo-8 calcium influx, agonist mode. activation, % at 8.33 µM. 320,000 tested, 0.19% active; in the data active = activation above about 80%; inconclusive = between about 30% and that limit
Target sequence (Q8NER1 whole entry, looked up): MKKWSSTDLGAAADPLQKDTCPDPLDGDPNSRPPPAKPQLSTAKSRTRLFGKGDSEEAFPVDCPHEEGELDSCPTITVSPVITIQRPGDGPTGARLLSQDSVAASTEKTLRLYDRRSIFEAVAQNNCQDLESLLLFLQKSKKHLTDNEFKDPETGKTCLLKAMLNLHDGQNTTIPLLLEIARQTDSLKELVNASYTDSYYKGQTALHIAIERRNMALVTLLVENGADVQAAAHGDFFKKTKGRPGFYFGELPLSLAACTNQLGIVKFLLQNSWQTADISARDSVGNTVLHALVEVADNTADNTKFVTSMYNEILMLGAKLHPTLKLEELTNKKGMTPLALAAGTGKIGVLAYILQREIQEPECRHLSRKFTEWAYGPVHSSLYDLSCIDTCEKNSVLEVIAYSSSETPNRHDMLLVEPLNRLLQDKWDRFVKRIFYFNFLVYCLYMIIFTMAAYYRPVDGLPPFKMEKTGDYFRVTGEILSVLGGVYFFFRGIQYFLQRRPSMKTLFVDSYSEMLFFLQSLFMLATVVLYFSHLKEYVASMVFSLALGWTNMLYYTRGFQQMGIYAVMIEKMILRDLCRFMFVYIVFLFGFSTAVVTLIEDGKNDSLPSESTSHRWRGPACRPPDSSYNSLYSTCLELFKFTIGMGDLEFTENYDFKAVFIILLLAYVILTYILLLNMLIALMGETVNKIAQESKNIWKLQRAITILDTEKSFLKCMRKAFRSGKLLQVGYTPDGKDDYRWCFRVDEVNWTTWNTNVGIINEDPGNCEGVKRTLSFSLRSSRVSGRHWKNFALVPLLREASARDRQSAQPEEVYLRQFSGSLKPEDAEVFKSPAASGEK
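Fluo-8 calcium influx in TRPV1-expressing cells, kinetic read (ex 480/em 520 nm). Compound added and read 3 min for agonist activity, followed by capsaicin at EC20 final and 2 min further read for enhancement.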
TRPV1 PAM: enhances activation of the human vanilloid receptor TRPV1; Q8NER1; 320,000 tested, 0.02% active; TRPV1-expressing cells, Fluo-8 calcium influx, capsaicin EC20 potentiation; AID 540277; potentiation, % at 8.33 µM; in the data active = potentiation above about 80%; inconclusive = between about 30% and that limit
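Fluo-8 calcium influx in TRPV1-expressing cells, kinetic read (ex 480/em 520 nm). Compound added and read 3 min for agonist activity, followed by capsaicin at EC20 final and 2 min further read for enhancement.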
FUS yeast rescue: suppressors of FUS proteinopathy in yeast; AID 1347120; 390,000 tested, 0.24% active; Potency, µM (highest dose often 76.6 µM), most hits filed as activators; S. cerevisiae FUS-expressing, growth rescue, OD600, 24 h; note: nearly all actives have a fitted effect of over 55% in size
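S. cerevisiae expressing FUS from galactose induction served as the toxicity model. Growth after 24hr at 30C, read as absorbance at 600 nm, indicates suppression of toxicity; compounds dosed at several concentrations.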
ELG1 repair inh: blocks ELG1-dependent DNA repair in HEK293T cells. 330,000 tested, 2.3% active. Potency, µM (top dose mostly 46.1 µM), usual class: inhibitors. HEK293T ELG1-luciferase reporter, luminescence, 16 h; DNA damage induced by 5-fluorouridine; note: nearly all actives have a fitted effect of over 55% in size
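Reporter activity after DNA damage by 5-fluorouridine is monitored. Compound-treated cells incubate 16 hr at 37 °C, then ONE-Glo is added for 30 min before luminescence reading.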
Giardia kill: kills Giardia lamblia. Giardia lamblia trophozoite viability. activity change, % at 7.66 µM, hits read low. 340,000 tested, 0.15% active; in the data active = activity change below about -80%; inconclusive = between about -30% and that limit;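 note: parasites exposed to compound for two days anaerobically before the ATP read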
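Compounds were tested on trophozoites seeded at 100 cells/well and held 48 hrs at 37 deg C anaerobically. An ATP-based luminescent kit measured the remaining live cells.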
Large screens that a line does not name were inactive. This is a sample that favours compounds with a hit; in the whole collection about 2.3% have one here. Unless noted, calls come from the whole dose curve; as a rule, active = well fitted curve in the direction sought with a large enough effect; inconclusive = small, poorly fitted or top-dose-only effect, or another doubt; inactive = no such curve, though single readings can be large; an effect the other way counts as inactive or inconclusive.

O=C(Nc1ccncc1)c1ccc(Cl)cc1	TRPV1 agonist inconclusive
S=C(NCc1ccco1)Nc1cccc(Cl)c1Cl	TRPV1 agonist inconclusive, ELG1 repair inh 14.6µM
O=C(N/N=C/c1ccc([N+](=O)[O-])o1)c1cc(-c2ccncc2)nc2ccccc12	ELG1 repair inh inconclusive
O=C(CCSc1ccc(Cl)cc1)NCc1ccncc1	TRPV1 agonist 86.2
N#Cc1ccc(Oc2nc(Nc3ccc(F)cc3)nc(N3CCCC3)n2)cc1	ELG1 repair inh 16µM
CCc1ccc2c(CN3CCN(S(=O)(=O)c4ccccc4F)CC3)cc(=O)oc2c1	ELG1 repair inh 23µM (no result: TRPV1 agonist, TRPV1 PAM)
COc1cc(NC(=O)CSc2nnc3n2C(C)(C)Cc2ccccc2-3)cc(OC)c1	ELG1 repair inh 22.4µM
O=C(CSc1ccc(Cl)cc1)NCc1ccncc1	TRPV1 agonist inconclusive
Nc1ccccc1N=Cc1ccc(-c2cccc(Cl)c2)o1	TRPV1 agonist 117, ELG1 repair inh inconclusive
CCn1c(COc2cccc(C)c2C)nnc1SCC(=O)N1CCN(c2ccc(OC)cc2)CC1	ELG1 repair inh 10.3µM
Cc1ccc(Cl)cc1N1CCN(C(=O)CSc2nnc3n2C(C)(C)Cc2ccccc2-3)CC1	ELG1 repair inh 11.6µM
COc1ccc(-c2cc(C(=O)Nc3cc(C)on3)c3ccccc3n2)c(OC)c1	ELG1 repair inh 18µM
CCOC(=O)[C@H]1[C@H]2COc3ccc(C)cc3[C@@H]2N2C(=O)c3cc(F)ccc3NC(=O)[C@@]12C	TRPV1 agonist 91
COc1ccc(N2CCN(C(=O)CSc3nc(-c4ccccc4)no3)CC2)cc1	none (no result: TRPV1 agonist, TRPV1 PAM, ELG1 repair inh, Giardia kill)
CCOC(=O)/C(=N\Nc1ccc(OC)cc1)c1csc(Nc2ccccc2)n1	ELG1 repair inh 16µM
COc1ccc(NC(=O)CCc2c(C)nn(-c3ccc(N4CCCC4)nn3)c2C)cc1Cl	none (no result: TRPV1 agonist, TRPV1 PAM, ELG1 repair inh, Giardia kill)
CCCc1cc(-c2[nH]ncc2-c2ccc3c(c2)OCCCO3)c(O)cc1O	FUS yeast rescue inconclusive, ELG1 repair inh 21µM
CCOc1ccccc1NC(=O)c1cc(-c2ccccn2)nc2ccccc12	ELG1 repair inh inconclusive
CCN(CC)S(=O)(=O)c1cc(NC(=O)COc2ccc(C#N)cc2OC)ccc1C	ELG1 repair inh 13µM (no result: FUS yeast rescue)
CC1=C(C(=O)Nc2ccc(C)cc2C)C(c2ccc(Br)cc2)n2ncc(C(=O)Nc3cccc(C)c3)c2N1 (stereo not drawn)	none (no result: TRPV1 agonist, TRPV1 PAM, ELG1 repair inh, Giardia kill)
Cc1ccc2c(CN3CCCCC3)cc(=O)oc2c1C	TRPV1 agonist inconclusive, ELG1 repair inh inconclusive
Cc1cccc(N2CCN(S(=O)(=O)c3cc(-c4cc(C)no4)ccc3C)CC2C)c1 (stereo not drawn)	ELG1 repair inh inconclusive
O=C(Nc1ccc(Br)cc1)c1cccc(C(=O)Nc2ccc(Br)cc2)c1	none (no result: TRPV1 agonist, TRPV1 PAM, ELG1 repair inh, Giardia kill)
O=C(Nc1cccnc1)c1ccc(Cl)c(S(=O)(=O)N2CCc3ccccc32)c1	TRPV1 agonist inconclusive, ELG1 repair inh 13µM
CCOC(=O)c1c(NC(=O)COc2ccc(Cl)cc2Cl)sc2c1CCCCC2	none (no result: TRPV1 agonist, TRPV1 PAM, ELG1 repair inh, Giardia kill)
CCN(CC(=O)NC1CCS(=O)(=O)C1)c1nc(-c2ccccc2)nc2ccccc12 (stereo not drawn)	ELG1 repair inh 13µM
COc1cc(C2C(C(=O)c3cc4ccccc4o3)=C(O)C(=O)N2CCN2CCOCC2)ccc1OCCC(C)C (stereo not drawn)	FUS yeast rescue 28µM
O=C(OCCN1C(=O)c2cccc3c(N4CCOCC4)ccc(c23)C1=O)c1ccccc1Cl	TRPV1 agonist inconclusive, ELG1 repair inh 12µM
CCc1ccc(NC(=O)c2ccc3[nH]c(C)c(C)c3c2)cc1	none (no result: TRPV1 agonist, TRPV1 PAM, ELG1 repair inh, Giardia kill)
N#C/C(=N\Nc1ccc(Cl)cc1)C(N)=S	ELG1 repair inh 9.2µM
COc1cccc(CNC(=O)c2ccc(CS(=O)Cc3ccccc3Cl)o2)c1 (stereo not drawn)	none (no result: TRPV1 agonist, TRPV1 PAM, ELG1 repair inh, Giardia kill)
